# According to the supplement of paper PMC9262897, “Low-cost anti-mycobacterial drug discovery using engineered E. coli” (Nature Communications, 2022):
# Counter-ions that a name gives are not always drawn. ± gives the standard deviation of the averaged measurements.
# How the values were obtained:
# Assay in all cases: growth (OD600 after 10 h); higher = more growth (less inhibition)
# [1] = system: E. coli TESEC Alr+ wild-type control; settings: compound 0.1 mM; raw OD600 reference: median of DMSO wells 0.241, cell-free background 0.041
# Method: (§1)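 TESEC Mtb Alr E. coli, or the Alr+ wild-type control, in 384-well plates with Prestwick library compounds at 0.1 mM and 1% DMSO, across arabinose induction levels of 1E3 to 1E7 nM. Growth is read as OD600 after 10 h at 37 °C in triplicate biological replicates.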
# E. coli TESEC Mtb Alr [2] = settings: compound 0.1 mM
# Method: as §1
# E. coli TESEC Mtb Asd = settings: compound 0.1 mM
# Method: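 TESEC E. coli strains in which the native enzyme is deleted and replaced by arabinose-inducible Mtb Asd, DapB, CysH or TrpD, each grown in its selective medium. Strains were screened against the Prestwick library at 0.1 mM and 1% DMSO in 384-well format at low and high arabinose induction. Growth is read as OD600 after 10 h in triplicate.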
# [3] = system: E. coli TESEC Alr+ wild-type control; settings: compound 0.1 mM; raw OD600 reference: median of DMSO wells 0.49, cell-free background 0.052
# Method: (§2)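 TESEC Mtb Alr E. coli (ΔaraC ΔtolC ΔentC Δalr ΔdadX, arabinose-inducible Mtb Alr) or the Alr+ wild-type control strain, grown in defined M9-fructose medium without D-alanine in 96-well plates with Prestwick library compounds at 0.1 mM and 1% DMSO. Low Alr induction is 0.1 µM arabinose and high induction is 10 mM arabinose.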
# E. coli TESEC Mtb Alr [4] = settings: compound 0.1 mM; remark: listed apart in the source
# Method: as §2
# [5] = arabinose 1000 nM, raw OD600 reference: median of DMSO wells 0.294, cell-free background 0.041
# [6] = arabinose 10000 nM, raw OD600 reference: median of DMSO wells 0.264, cell-free background 0.041
# [7] = arabinose 100000 nM, raw OD600 reference: median of DMSO wells 0.201, cell-free background 0.041
# [8] = arabinose 1000000 nM, raw OD600 reference: median of DMSO wells 0.193, cell-free background 0.041
# [9] = arabinose 10000000 nM, raw OD600 reference: median of DMSO wells 0.146, cell-free background 0.041
# [10] = arabinose induction (level): High, raw OD600 reference: median of DMSO wells 0.331, cell-free background 0.041
# [11] = arabinose induction (level): Low, raw OD600 reference: median of DMSO wells 0.417, cell-free background 0.041
# [12] = arabinose 100 nM, raw OD600 reference: median of DMSO wells 0.413, cell-free background 0.052
# [13] = arabinose 10000000 nM, raw OD600 reference: median of DMSO wells […], cell-free background 0.052
SMILES,growth [1],growth (E. coli TESEC Mtb Alr [2]; [5]),growth (E. coli TESEC Mtb Alr [2]; [6]),growth (E. coli TESEC Mtb Alr [2]; [7]),growth (E. coli TESEC Mtb Alr [2]; [8]),growth (E. coli TESEC Mtb Alr [2]; [9]),growth (E. coli TESEC Mtb Asd; [10]),growth (E. coli TESEC Mtb Asd; [11]),growth [3],growth (E. coli TESEC Mtb Alr [4]; [12]),growth (E. coli TESEC Mtb Alr [4]; [13])
CCN(CC)CCNC(=O)c1cc(Cl)c(N)cc1OC [Metoclopramide monohydrochloride],0.2268 ± 0.0011,0.278 ± 0.016,0.252 ± 0.017,0.195 ± 0.015,0.179 ± 0.0077,0.144 ± 0.0028,0.252 ± 0.015,0.485 ± 0.011,0.633 ± 0.05,0.409 ± 0.0098,0.358 ± 0.0081
CC(C)NC[C@@H](O)COc1ccc(CC(N)=O)cc1 [(R)-(+)-Atenolol],0.255 ± 0.004,0.322 ± 0.019,0.262 ± 0.012,0.221 ± 0.013,0.1771 ± 0.00066,0.161 ± 0.0073,0.485 ± 0.012,0.442 ± 0.033,0.546 ± 0.038,0.405 ± 0.019,0.342 ± 0.012
Cc1cccc(N(C)C(=S)Oc2ccc3ccccc3c2)c1 [Tolnaftate],0.255 ± 0.019,0.272 ± 0.02,0.268 ± 0.012,0.165 ± 0.016,0.11 ± 0.011,0.163 ± 0.0066,0.281 ± 0.07,0.246 ± 0.047,0.465 ± 0.0063,0.384 ± 0.015,0.264 ± 0.064
CN(CCOc1ccc(NS(C)(=O)=O)cc1)CCc1ccc(NS(C)(=O)=O)cc1 [Dofetilide],0.209 ± 0.0043,0.28 ± 0.0052,0.253 ± 0.008,0.171 ± 0.016,0.173 ± 0.0041,0.133 ± 0.0023,0.213 ± 0.019,0.336 ± 0.076,0.589 ± 0.053,0.427 ± 0.0089,0.318 ± 0.0084
CO[C@H]1C[C@H](O[C@H]2[C@H](C)[C@@H](O[C@@H]3O[C@H](C)C[C@H](N(C)C)[C@H]3OC(C)=O)[C@@H](C)C[C@@]3(CO3)C(=O)[C@H](C)[C@@H](OC(C)=O)[C@@H](C)[C@@H](C)OC(=O)[C@@H]2C)O[C@@H](C)[C@@H]1OC(C)=O [Troleandomycin],0.0738 ± 0.00081,0.0647 ± 0.0085,0.0495 ± 0.0021,0.0702 ± 0.0019,0.04923 ± 0.00025,0.0672 ± 0.00087,0.15 ± 0.012,0.145 ± 0.0075,0.0617 ± 0.0015,0.112 ± 0.02,0.0707 ± 0.017
Cc1c(Cl)cccc1Nc1ccccc1C(=O)O [Tolfenamic acid],0.0444 ± 0.0007,0.0448 ± 0.0007,0.0413 ± 0.0001,0.0477 ± 0.0013,0.0424 ± 0.00053,0.0598 ± 0.0014,0.0513 ± 0.0022,0.052 ± 0.004,0.0743 ± 0.0023,0.0964 ± 0.065,0.0536 ± 0.0002
Nc1ccc(S(=O)(=O)Nc2ccnn2-c2ccccc2)cc1 [Sulfaphenazole],0.231 ± 0.0032,0.236 ± 0.0082,0.1522 ± 0.0011,0.197 ± 0.031,0.0993 ± 0.0064,0.149 ± 0.0051,0.335 ± 0.033,0.354 ± 0.0096,0.484 ± 0.04,0.429 ± 0.0073,0.233 ± 0.15
CN[C@@H]1[C@H](O)[C@H](NC)[C@H]2O[C@@]3(O)C(=O)C[C@@H](C)O[C@H]3O[C@@H]2[C@H]1O [Spectinomycin dihydrochloride],0.0517 ± 0.00091,0.0841 ± 0.0062,0.0632 ± 0.0013,0.075 ± 0.0085,0.0512 ± 0.00079,0.05437 ± 0.00031,0.0788 ± 0.0045,0.0788 ± 0.0017,–,0.308 ± 0.021,0.0979 ± 0.014
CCCCC(CC)CN1CN(CC(CC)CCCC)CC(C)(N)C1 (stereo not drawn) [Hexetidine],0.219 ± 0.015,0.259 ± 0.0085,0.309 ± 0.0098,0.228 ± 0.039,0.161 ± 0.014,0.187 ± 0.0073,0.309 ± 0.022,0.373 ± 0.059,0.0454 ± 0.00058,0.173 ± 0.21,0.0486 ± 0.0013
Clc1ccc(CO/N=C(\Cn2ccnc2)c2ccc(Cl)cc2Cl)c(Cl)c1 [Oxiconazole Nitrate],0.0527 ± 0.0022,0.0489 ± 0.0051,0.0625 ± 0.0013,0.0581 ± 0.003,0.0621 ± 0.0011,0.0621 ± 0.0089,0.0621 ± 0.001,0.0577 ± 0.0051,–,0.095 ± 0.058,0.0891 ± 0.0035
